± gives the standard deviation of the averaged measurements.
biological target: T1, MurD (UniProt P14900); experiment: relative enzymatic activity vs untreated control (fraction); higher = less inhibition; conditions: 100 µM; incubation time: 2 h at 37 C
T1 sequence (whole entry): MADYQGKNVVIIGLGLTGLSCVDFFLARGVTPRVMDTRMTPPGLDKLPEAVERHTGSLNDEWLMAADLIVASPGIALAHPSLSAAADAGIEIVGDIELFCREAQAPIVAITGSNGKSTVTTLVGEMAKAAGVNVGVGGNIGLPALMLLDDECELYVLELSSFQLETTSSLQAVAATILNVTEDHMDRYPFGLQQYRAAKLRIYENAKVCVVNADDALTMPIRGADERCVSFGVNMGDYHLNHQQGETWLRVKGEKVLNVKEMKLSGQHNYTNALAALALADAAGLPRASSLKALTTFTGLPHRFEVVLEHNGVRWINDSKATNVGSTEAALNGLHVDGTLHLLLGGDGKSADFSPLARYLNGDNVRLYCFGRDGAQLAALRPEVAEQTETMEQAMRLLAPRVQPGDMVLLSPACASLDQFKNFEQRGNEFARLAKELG
Description: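 In vitro enzymatic inhibition assays (ProFoldin kits) for 12 purified essential E. coli enzymes or complexes, each treated with 218 active antibacterial compounds at 100 µM for 2 h at 37°C. Read-outs were fluorescence or absorbance (phosphate detection, dye binding), converted to activity via standard curves and expressed relative to untreated DMSO controls.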

O=S(=O)(O)O.Oc1cccc2cccnc12 and CC(=O)Oc1ccc(Cl)c2cccnc12 are within error of each other in relative enzymatic activity: 0.564 ± 0.35 for the first, 0.611 ± 0.41 for the second.

CN[C@H]1C[C@@H](N)[C@H](O)[C@@H](O[C@@H]2O[C@H](CO)[C@H](O)[C@@H]3O[C@@]4(O[C@H]23)O[C@H]([C@@H](N)CO)[C@H](O)[C@H](O)[C@H]4O)[C@@H]1O and CNC1C(O)C(OC2C(N)CC(N)C(OC3OC(C(C)O)C(O)C(O)C3N)C2O)OCC1(C)O (centres undefined) are the same in relative enzymatic activity: 0.592 ± 0.39 for the first, 0.592 ± 0.38 for the second.

Oc1cc(Cl)ccc1Oc1ccc(Cl)cc1Cl and COP(=S)(OC)Oc1cc(Cl)c(Cl)cc1Cl are within error of each other in relative enzymatic activity: 0.759 ± 0.41 for the first, 0.655 ± 0.44 for the second.

CCCCCCCCCCCCCCCC[N+](C)(C)C.[Br-] and CCCCCCCCCCCCCCCC[n+]1ccccc1 are within error of each other in relative enzymatic activity: 0.256 ± 0.17 for the first, 0.191 ± 0.13 for the second.

Cn1ncnc2c(=O)n(C)c(=O)nc1-2 and Cc1nc2c(=O)n(C)c(=O)nc-2n(C)n1 are within error of each other in relative enzymatic activity: 0.598 ± 0.36 for the first, 0.174 ± 0.24 for the second.

O=C1C=C2C(=CCOC2O)O1 (centres undefined) and CN1C(=O)[C@]23CC4=CC=C[C@H](O)[C@H]4N2C(=O)[C@@]1(CO)SS3 are within error of each other in relative enzymatic activity: 0.611 ± 0.42 for the first, 0.574 ± 0.39 for the second.

C[CH2][Hg][S]c1ccccc1C(=O)[O-].[Na+] and CC(=O)[O][Hg][c]1ccccc1 are within error of each other in relative enzymatic activity: 0.657 ± 0.43 for the first, 0.226 ± 0.14 for the second.

Cc1c(N)nc([C@H](CC(N)=O)NC[C@@H](N)C(N)=O)nc1C(=O)N[C@H](C(=O)N[C@@H](C)[C@H](O)[C@@H](C)C(=O)N[C@@H](C(=O)NCCc1nc(-c2nc(C(=O)NCCC[S+](C)C)cs2)cs1)[C@@H](C)O)[C@@H](O[C@H]1O[C@H](CO)[C@H](O)[C@@H](O)[C@H]1O[C@H]1O[C@H](CO)[C@@H](O)[C@H](OC(N)=O)[C@@H]1O)c1cnc[nH]1 and Cc1c(N)nc([C@H](CC(N)=O)NC[C@@H](N)C(N)=O)nc1C(=O)N[C@H](C(=O)N[C@@H](C)[C@H](O)[C@@H](C)C(=O)N[C@@H](C(=O)NCCc1nc(-c2nc(C(=O)NCCC[S+](C)C)cs2)cs1)[C@@H](C)O)[C@@H](O[C@H]1O[C@H](CO)[C@H](O)[C@@H](O)[C@H]1O[C@H]1O[C@H](CO)[C@@H](O)[C@H](OC(N)=O)[C@@H]1O)c1c[nH]cn1 are within error of each other in relative enzymatic activity: 0.624 ± 0.45 for the first, 0.969 ± 0.9 for the second.

CN(C)[C@@H]1C(=O)[C@H](C(N)=O)C(=O)[C@@]2(O)C(=O)[C@@H]3C(=O)c4c(O)cccc4[C@@](C)(O)[C@H]3C[C@@H]12 and CN(C)[C@@H]1C(=O)[C@@H](C(N)=O)C(=O)[C@@]2(O)C(=O)[C@H]3C(=O)c4c(O)ccc(Cl)c4[C@@](C)(O)[C@H]3C[C@@H]12 are within error of each other in relative enzymatic activity: 0.603 ± 0.41 for the first, 0.607 ± 0.41 for the second.

CCn1cc(C(=O)[O-])c(=O)c2cc3c(cc21)OCO3.[K+] and CN(C)[C@@H]1C(=O)C(C(N)=O)=C(O)[C@@]2(O)C(O)=C3C(=O)c4c(O)cccc4[C@](C)(O)[C@H]3C[C@@H]12 are within error of each other in relative enzymatic activity: 0.598 ± 0.42 for the first, 0.606 ± 0.43 for the second.

O=[N+]([O-])c1ccc(N(CCO)CCO)c2c1no[n+]2[O-] and O=[N+]([O-])C(Br)(CO)CO are within error of each other in relative enzymatic activity: 0.623 ± 0.41 for the first, 0.486 ± 0.48 for the second.

Going from [O-][n+]1ccccc1[S][Zn][S]c1cccc[n+]1[O-] to CCCCCCCCCCCCCCCC[n+]1ccccc1.[Cl-], the relative enzymatic activity falls from 0.587 ± 0.4 to 0.0847 ± 0.0065.

Source: the supplement of paper PMC9446081
